The values that follow come from PubChem BioAssay (EPA / NIEHS).

Molecules are shown by their SMILES. Inconclusive results are not listed. Active and inactive are the calls of the source. The calls were made as follows: active = hit-call score of the fitted dose curve at least 0.9, where 1 is the maximum; inconclusive = response in the unintended direction; inactive = score below 0.9.

Read-out in this assay: ABC Transporter (ABCB1), ABCB1 (gene 5243)
As to the kind of experiment: CLD_ABCB1_24hr: CellzDirect (CLD) Gene Expression Assay for ABC Transporter (ABCB1) at 24 hours (AID 2283684).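 As to AC50: potency for increase in ABCB1 mRNA relative to DMSO vehicle.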 As for the experimental part:
CLD_24hr is a cell-based, multiplexed-readout assay that uses hepatocyte, a human liver primary cell, with measurements taken at 24 hours after chemical dosing in a 96-well plate.CLD_ABCB1_24hr is one of 16 assay component(s) measured or calculated from the CLD_24hr assay. It is designed to make measurements of mRNA induction, a form of inducible reporter, as detected with chemiluminescence signals by Quantitative Nuclease Protection Assay (qNPA) technology.Data from the assay component CLD_ABCB1_24hr was analyzed at the endpoint, CLD_ABCB1_24hr, in the positive analysis fitting direction relative to DMSO as the negative control and baseline of activity. Using a type of inducible reporter, gain-of-signal activity can be used to understand changes in the reporter gene as they relate to the gene ABCB1. Furthermore, this assay endpoint can be referred to as a primary readout. To generalize the intended target to other relatable targets, this assay endpoint is annotated to the transporter intended target family, where subfamily is ABC transporter.
Human hepatocyte cultures were treated daily for two consecutive days with fresh dosing solutions containing appropriate concentrations of the 320 ToxCast chemicals (chemical identities were blinded to CellzDirect and other ToxCast collaborators), vehicle control (0.2% DMSO), and positive control inducers as summarized in Table 1. Due to the large number of treatment groups and chemicals examined, the ToxCast chemicals were divided into two groups (spanning two independent cultures of hepatocytes from separate donor preparations (Hu778: ToxCast plates 1 and 2; Hu776: ToxCast plates 3 and 4). Each preparation of human hepatocyte cultures was treated with respective vehicle control, medium only control, set of six positive controls/reference chemicals for the five hepatic receptor pathways, and a subset of eight of the ToxCast chemicals (indoxacarb, pyrithiobac-sodium, norflurazon, cyhalofop-butyl, methomyl, thiram, acetochlor, and propiconazole). These replicate data, coupled with internal replicates designed within the blinded ToxCast chemical library, provided additional data to evaluate interindividual differences between hepatocyte preparations and their potential impact on chemical profiles.Cell morphology and integrity were evaluated using phase-contrast microscopy as an indicator of hepatocyte cell health (Tyson & Green, 1987). Cultures for each treatment group (i.e., media, vehicle [0.2% DMSO], positive control inducers [multiple concentrations], and the ToxCast chemicals [multiple concentrations]) were observed and cell morphology was assessed relative to vehicle control cultures at each harvest time point (0, 6, 24, or 48 h). […] Images were evaluated at the conclusion of the study to assess changes in cell integrity and account for the effects of chemical exposure on uncharacteristic changes in concentration-dependent gene expression profiles. The results from these determinations of apparent cytotoxicity were annotated (yes/no) alongside the corresponding qNPA data for reference.At the conclusion of each treatment period, hepatocyte cultures (96-well) were washed with 1 volume of HBSS, lysed by addition of 25 ul ArrayPlate lysis buffer (HTG, Tucson, AZ), and 70 ul/well of Denaturation Oil, denatured by incubation at 95C for 10 min, and frozen at approximately -70C until analysis by nuclease protection assay (qNPA) (Roberts et al., 2007). For qNPA analysis, cell lysates were thawed at 50C for approximately 30 min, qNPA probes were added, and samples were incubated at 95C for 10 min to begin the detection process by denaturing the target RNA, dissociating the duplexes and secondary structure hybridization. At the conclusion of the hybridization period, S1 nuclease reagent was added to each sample to digest all nonprotected nucleotides at 50C for 60-90 min. […]
Turning to `OB(O)O`, the outcome was inactive.

In the case of `CCOC(=O)C(C)Oc1ccc(Oc2nc3ccc(Cl)cc3o2)cc1` (stereo not given), the call was inactive.

On to `COC(=O)CSc1cc(N=c2sc(=O)n3n2CCCC3)c(F)cc1Cl`, for which the result was inactive.

For `CCCOC(=O)NCCCN(C)C`, the outcome was inactive.

Take `COc1c(Cl)ccc(Cl)c1C(=O)O`: the compound was called inactive.

As to `CSC(=O)c1cccc2nnsc12`, the result was inactive.

For the compound `COC(=O)c1ccccc1S(=O)(=O)NC(=O)Nc1nc(OC(F)F)cc(OC(F)F)n1`, the compound was called inactive.

On to `CCCN(CCC)C(=O)SCC`, for which the result was inactive.

Turning to `CCOC(=O)NCCOc1ccc(Oc2ccccc2)cc1`, the compound was called inactive.

In the case of `CCCCC(CC)COC(=O)c1ccccc1C(=O)O` (stereo not given), the call was inactive.

Turning to `N#CSCSc1nc2ccccc2s1`, the result was inactive.

Broadly, the AC50 is the midpoint of the concentration-response curve, whichever way the signal moves. `CC(C)(C)[C@@H](O)[C@@H](Cc1ccc(Cl)cc1)n1cncn1`: the AC50 was 9.46 µM (active).

Turning to `CCSC(=O)N(CC(C)C)CC(C)C`, the outcome was inactive.

`Oc1ccc(C(c2ccc(O)cc2)C(Cl)(Cl)Cl)cc1`: the call was inactive.

Take `O=C(Nc1ccc([N+](=O)[O-])cc1Cl)c1cc(Cl)ccc1O`: the result was inactive.

Take `S=C(S)NCCNC(=S)S.[Mn+2].[S-]C([S-])=NCCN=C([S-])[S-].[Zn+2]`: the concentration at half-maximal activity (AC50) was 1.5 µM (active).

Regarding `CCCCC(CC)CN1C(=O)C2C3C=CC(C3)C2C1=O` (stereo not given), the outcome was inactive.

For the compound `COc1nc(C)nc(NC(=O)NS(=O)(=O)c2ccccc2OCCCl)n1`, the compound was called inactive.

`COC(=O)c1cccc(C)c1S(=O)(=O)NC(=O)Nc1nc(OCC(F)(F)F)nc(N(C)C)n1`: the result was inactive.

Turning to `CC1(C)C(C=C(Cl)Cl)C1C(=O)OCc1cccc(Oc2ccccc2)c1` (stereo not given), the outcome was inactive.

For `CCCCOCCOCCOCc1cc2c(cc1CCC)OCO2`, the compound was called inactive.

Turning to `Cc1nn(C)c(Oc2ccccc2)c1C=NOCc1ccc(C(=O)OC(C)(C)C)cc1`, the compound was called inactive.

For `CCCOC(=O)c1ccc(C(=O)OCCC)nc1`, the call was inactive.

Consider `CCOC(=O)C(C)Oc1ccc(Oc2cnc3cc(Cl)ccc3n2)cc1` (stereo not given), for which the outcome was inactive.

Consider `C#CCOC(=O)[C@@H](C)Oc1ccc(Oc2ncc(Cl)cc2F)cc1`, for which the outcome was inactive.

Take `S=C([S-])NCCNC(=S)[S-].[Mn+2]`: the compound was called inactive.

Consider `COCCO`, for which the result was inactive.

`CCC(O)=C1C(=O)CC(C(=O)O)CC1=O` (stereo not given): the call was inactive.

Consider `COC(=O)c1ccc(CNS(C)(=O)=O)cc1S(=O)(=O)NC(=O)Nc1nc(OC)cc(OC)n1`, for which the compound was classed as inactive.

For `CCCN(CCC)c1c([N+](=O)[O-])cc(C(F)(F)F)c(N)c1[N+](=O)[O-]`, the compound was called inactive.

`CCC(C)OC(=O)N1CCCCC1CCO` (stereo not given): the outcome was inactive.

Consider `CCCCOC(=O)[C@@H](C)Oc1ccc(Oc2ccc(C(F)(F)F)cn2)cc1`, for which the result was inactive.

Consider `COC(=O)c1c(Cl)nn(C)c1S(=O)(=O)NC(=O)Nc1nc(OC)cc(OC)n1`, for which the compound was called inactive.

`CCNc1nc(N)nc(Cl)n1`: the call was inactive.

As for `CCN(CC)C(=O)c1cccc(C)c1`, the outcome was inactive.

Regarding `C=CCOC(Cn1ccnc1)c1ccc(Cl)cc1Cl` (stereo not given), the call was inactive.

For `COC(=O)c1ccccc1C(=O)O`, the call was inactive.

For `CCOC(=O)COc1cc(-n2ncc(C(F)(F)F)c(C)c2=O)c(F)cc1Cl`, the compound was called inactive.

With `CCCCCOC(=O)COc1cc(N2C(=O)C3=C(CCCC3)C2=O)c(F)cc1Cl`, the compound was classed as inactive.

As to `CC(C)(c1ccc(O)cc1)c1ccc(O)cc1`, the call was inactive.
